In the supplement of paper PMC13380429:

tested on: Vero E6 infected with SARS-CoV-2; assay: inhibition of SARS-CoV-2 cytopathic effect; higher = more antiviral protection, active = above 15; details: 100 nM; 48 h

Row | SMILES | inhibition of SARS-CoV-2 cytopathic effect
1 | CCOC(=O)C(=O)Nc1cccc(OC)c1C(N)=O | 6.88% (inactive)
2 | CN(C)C(=O)Oc1ccc[n+](C)c1 [mestinon] | 0.13% (inactive)
3 | CC(C[N+](C)(C)C)OC(N)=O (stereo not drawn) [bethanechol] | -4.87% (inactive)
4 | CC(=O)O[C@]1(C(C)=O)CC[C@H]2[C@@H]3C[C@H](C)C4=CC(=O)CC[C@]4(C)[C@H]3CC[C@@]21C [medroxyprogesterone-acetate] | -1.14% (inactive)
5 | CNC(=O)[C@@H](NC(=O)[C@H](CC(C)C)[C@H](O)C(=O)NO)C(C)(C)C [marimastat] | -5.18% (inactive)
6 | O=S(=O)(F)Cc1ccccc1 [phenylmethylsulfonyl-fluoride] | 2.93% (inactive)
7 | Cc1ccc(S(=O)(=O)n2c(N)nc3ccccc32)cc1 | -2.91% (inactive)
8 | CC(C)Oc1ccc(-c2nc(-c3cccc4c3CC[C@@H]4NCCO)no2)cc1C#N [ozanimod] | 2.87% (inactive)
9 | O=C(O)c1c(Sc2ccccc2)c2cc(Cl)ccc2n1Cc1ccc(Cl)cc1 | -0.5% (inactive)
10 | Cc1nc(Nc2ncc(C(=O)Nc3c(C)cccc3Cl)s2)cc(N2CCN(CCO)CC2)n1 [dasatinib] | -4.77% (inactive)
11 | CCCN1CCN(c2ccc(C(=O)NC3(C(=O)NCC#N)CCCCC3)cc2)CC1 [balicatib] | -1.9% (inactive)
12 | CNC(C)(C)Cc1ccccc1 [mephentermine] | -6.2% (inactive)
13 | C#C[C@]1(O)CC[C@H]2[C@@H]3CCC4=C(CCC(=O)C4)[C@H]3CC[C@@]21C [noretynodrel] | 1.22% (inactive)
